The whole screen tested about 5,500 compounds, of which about 2,000 (36%) were called active. About 18% were inconclusive and are not listed. Cut-off read from the data, not from the text of the source: active = normalized growth mostly below about 0.91 (no sharp cut-off); inconclusive = no clear call, values can overlap the other calls; inactive = mostly above about 0.92. The list shows a part of the results.
Assay: chemical genetic growth profiling, strain panel (AID 1159580);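 note: tested at 20 µM; growth read once vehicle control cultures reached saturation at 30 °C; 1 = growth at the plate median or of vehicle wells; lower values mean less growth of the strain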
Conditions: growth OD
[1] = S. cerevisiae deletion strains, locus YAL013W, strain DEP1, active compounds read low
[2] = S. cerevisiae deletion strains, locus YBR229C, strain ROT2, active compounds read low
[3] = S. cerevisiae deletion strains, locus YDL101C, strain DUN1, active compounds read low
[4] = S. cerevisiae deletion strains, locus YDL134C, strain PPH21, active compounds read low
[5] = S. cerevisiae deletion strains, locus YDR150W, strain NUM1, active compounds read low
[6] = S. cerevisiae deletion strains, locus YEL061C, strain CIN8, active compounds read low
[7] = S. cerevisiae deletion strains, locus YGR078C, strain PAC10, active compounds read low
[8] = S. cerevisiae deletion strains, locus YHR030C, strain SLT2, active compounds read low
[9] = S. cerevisiae deletion strains, locus YJR043C, strain POL32, active compounds read low
[10] = S. cerevisiae deletion strains, locus YJR075W, strain HOC1, active compounds read low
[11] = S. cerevisiae deletion strains, locus YKL190W, strain CNB1, active compounds read low
[12] = S. cerevisiae deletion strains, locus YLR039C, strain RIC1, active compounds read low
[13] = S. cerevisiae deletion strains, locus YLR262C, strain YPT6, active compounds read low
[14] = S. cerevisiae deletion strains, locus YMR263W, strain SAP30, active compounds read low
[15] = S. cerevisiae deletion strains, locus YNL153C, strain GIM3, active compounds read low
[16] = S. cerevisiae deletion strains, locus YNL322C, strain KRE1, active compounds read low
[17] = S. cerevisiae deletion strains, locus YOL006C, strain TOP1, active compounds read low
[18] = S. cerevisiae deletion strains, locus YPL055C, strain LGE1, active compounds read low
[19] = S. cerevisiae deletion strains, locus YPL241C, strain CIN2, active compounds read low

Measured: normalized growth

CC(SCc1ccccc1)C(=O)O (stereo not given)
inactive: [1] 0.971 | [2] 0.965 | S. cerevisiae deletion strains, locus YCL061C, strain MRC1, active compounds read low 0.997 | [3] 1 | [4] 1 | [5] 0.91 | [6] 1.04 | [7] 0.994 | [8] 0.992 | S. cerevisiae deletion strains, locus YHR087W, strain rtc3, active compounds read low 0.978 | S. cerevisiae deletion strains, locus YJL187C, strain SWE1, active compounds read low 0.986 | [9] 0.981 | [10] 0.965 | [11] 1 | [12] 1.02 | S. cerevisiae deletion strains, locus YLR058C, strain SHM2 (second series), active compounds read low 0.988 | S. cerevisiae deletion strains, locus YLR085C, strain ARP6, active compounds read low 1.01 | [13] 1.02 | S. cerevisiae deletion strains, locus YML094W, strain GIM5, active compounds read low 1.02 | S. cerevisiae deletion strains, locus YMR219W, strain ESC1, active compounds read low 0.979 | [14] 0.984 | [15] 0.981 | S. cerevisiae deletion strains, locus YNL298W, strain CLA4 (second series), active compounds read low 1.04 | [16] 0.991 | S. cerevisiae deletion strains, locus YNR030W, strain Alg12, active compounds read low 1 | [17] 1.02 | [18] 0.856 | [19] 1 | S. cerevisiae deletion strains, locus YPR135W, strain CTF4, active compounds read low 0.976

CCc1cccc(C)c1N(C(=O)CCl)C(C)COC (stereo not given)
inactive: [1] 1.01 | S. cerevisiae deletion strains, locus YBR021W, strain FUR4, active compounds read low 0.996 | [2] 1 | S. cerevisiae deletion strains, locus YCL029C, strain bik1, active compounds read low 1.02 | S. cerevisiae deletion strains, locus YDL035C, strain GPR1, active compounds read low 1.02 | S. cerevisiae deletion strains, locus YDL074C, strain BRE1, active compounds read low 1.02 | [3] 1.02 | [4] 1.01 | S. cerevisiae deletion strains, locus YDL185W, strain tfp1, active compounds read low 1.02 | S. cerevisiae deletion strains, locus YDL192W, strain arf1, active compounds read low 1.02 | S. cerevisiae deletion strains, locus YDR101C, strain arx1, active compounds read low 1.01 | [5] 1.01 | S. cerevisiae deletion strains, locus YDR162C, strain NBP2, active compounds read low 1.01 | S. cerevisiae deletion strains, locus YDR318W, strain mcm21, active compounds read low 1.01 | S. cerevisiae deletion strains, locus YDR388W, active compounds read low 1.01 | S. cerevisiae deletion strains, locus YDR502C, strain sam2, active compounds read low 1.02 | [6] 1.01 | S. cerevisiae deletion strains, locus YER110C, active compounds read low 1.02 | S. cerevisiae deletion strains, locus YER155C, strain BEM2, active compounds read low 1.01 | S. cerevisiae deletion strains, locus YER167W, strain BCK2, active compounds read low 1.02 | S. cerevisiae deletion strains, locus YGL078C, strain dbp3, active compounds read low 1.01 | S. cerevisiae deletion strains, locus YGL086W, strain mad1, active compounds read low 1.01 | S. cerevisiae deletion strains, locus YGL248W, strain PDE1, active compounds read low 1.01 | [7] 1.02 | S. cerevisiae deletion strains, locus YGR135W, strain pre9, active compounds read low 1.01 | S. cerevisiae deletion strains, locus YGR229C, strain SMI1, active compounds read low 1.03 | S. cerevisiae deletion strains, locus YGR252W, strain gcn5, active compounds read low 1.01 | [8] 1.01 | S. cerevisiae deletion strains, locus YHR079C, strain IRE1 (second series), active compounds read low 1.02 | S. cerevisiae deletion strains, locus YHR094C, strain hxt1, active compounds read low 1.02 | S. cerevisiae deletion strains, locus YHR129C, strain ARP1, active compounds read low 1.01 | S. cerevisiae deletion strains, locus YHR200W, strain rpn10, active compounds read low 1.02 | S. cerevisiae deletion strains, locus YIL066C, strain RNR3, active compounds read low 1.02 | S. cerevisiae deletion strains, locus YIL073C, strain SPO22, active compounds read low 1.05 | S. cerevisiae deletion strains, locus YIL125W, strain kgd1, active compounds read low 1.02 | S. cerevisiae deletion strains, locus YIR030C, strain dcg1, active compounds read low 1.02 | S. cerevisiae deletion strains, locus YJL095W, strain BCK1, active compounds read low 0.991 | S. cerevisiae deletion strains, locus YJL134W, strain LCB3, active compounds read low 1.02 | S. cerevisiae deletion strains, locus YJL168C, strain set2, active compounds read low 1.01 | S. cerevisiae deletion strains, locus YJL187C, strain SWE1 (second series), active compounds read low 1.01 | [9] 1.02 | [10] 1.01 | S. cerevisiae deletion strains, locus YKL009W, strain mrt4, active compounds read low 1.03 | S. cerevisiae deletion strains, locus YKL068W, active compounds read low 1.01 | S. cerevisiae deletion strains, locus YKL085W, strain MDH1 (second series), active compounds read low 1.02 | S. cerevisiae deletion strains, locus YKL085W, strain MDH1, active compounds read low 1.02 | [11] 1.02 | S. cerevisiae deletion strains, locus YKR001C, strain vps1, active compounds read low 1.03 | [12] 0.993 | S. cerevisiae deletion strains, locus YLR058C, strain SHM2, active compounds read low 1.01 | S. cerevisiae deletion strains, locus YLR102C, strain apc9, active compounds read low 1.02 | [13] 1.03 | S. cerevisiae deletion strains, locus YLR268W, strain sec22, active compounds read low 1.01 | S. cerevisiae deletion strains, locus YLR330W, strain CHS5, active compounds read low 1.01 | S. cerevisiae deletion strains, locus YLR342W, strain FKS1 (second series), active compounds read low 1.04 | S. cerevisiae deletion strains, locus YLR371W, strain rom2, active compounds read low 1.02 | S. cerevisiae deletion strains, locus YLR418C, strain cdc73, active compounds read low 1.01 | S. cerevisiae deletion strains, locus YML016C, strain PPZ1, active compounds read low 1.01 | S. cerevisiae deletion strains, locus YML032C, strain rad52, active compounds read low 0.992 | S. cerevisiae deletion strains, locus YML124C, strain tub3, active compounds read low 1.02 | S. cerevisiae deletion strains, locus YMR078C, strain ctf18, active compounds read low 1.02 | S. cerevisiae deletion strains, locus YMR223W, strain ubp8, active compounds read low 1.02 | [14] 1 | S. cerevisiae deletion strains, locus YMR307W, strain GAS1, active compounds read low 1 | S. cerevisiae deletion strains, locus YNL067W, strain RPL9B, active compounds read low 1.01 | S. cerevisiae deletion strains, locus YNL128W, strain TEP1, active compounds read low 1.01 | [15] 1.01 | S. cerevisiae deletion strains, locus YNL233W, strain BNI4, active compounds read low 1.01 | S. cerevisiae deletion strains, locus YNL250W, strain rad50, active compounds read low 1.01 | S. cerevisiae deletion strains, locus YNL271C, strain bni1, active compounds read low 1.03 | S. cerevisiae deletion strains, locus YNL298W, strain CLA4, active compounds read low 1.02 | S. cerevisiae deletion strains, locus YNL307C, strain MCK1, active compounds read low 1.02 | [16] 1.01 | S. cerevisiae deletion strains, locus YNR052C, strain pop2, active compounds read low 1.02 | [17] 1.03 | S. cerevisiae deletion strains, locus YOL012C, strain htz1 0.819 | S. cerevisiae deletion strains, locus YOL147C, strain pex11, active compounds read low 1.02 | S. cerevisiae deletion strains, locus YOR061W, strain CKA2, active compounds read low 1.01 | S. cerevisiae deletion strains, locus YOR069W, strain VPS5, active compounds read low 1.01 | S. cerevisiae deletion strains, locus YOR136W, strain idh2, active compounds read low 1.01 | S. cerevisiae deletion strains, locus YOR144C, strain elg1, active compounds read low 1.02 | S. cerevisiae deletion strains, locus YOR184W, strain ser1, active compounds read low 1.03 | S. cerevisiae deletion strains, locus YOR316C, strain cot1, active compounds read low 1.02 | [18] 1.03 | [19] 1.02 | S. cerevisiae deletion strains, locus YPR119W, strain clb2, active compounds read low 1.01 | S. cerevisiae deletion strains, locus YPR141C, strain kar3, active compounds read low 1.02 | S. cerevisiae deletion strains, locus YPR163C, strain tif3, active compounds read low 1.02 | S. cerevisiae deletion strains, locus YPR167C, strain met16, active compounds read low 1.02 | S. cerevisiae deletion strains, strain wtn01, active compounds read low 1.02 | S. cerevisiae strains, strain wild type, active compounds read low 1

Reference: PubChem BioAssay AID1159580 (chemical genetic matrix, 2015)
